# Measured values as given in PubChem BioAssay (NCATS).
# Results filed as inconclusive are left out. A call without a number means that no potency is given here. Values without a mark were called inactive. Calls of active or inactive are those of the source. The call rests on the fitted dose curve; in most records, active means well fitted cell-killing curve with a large enough effect; inconclusive means small, poorly fitted or top-dose-only effect, or effect the other way; inactive means no such curve, though single readings can be large or run the other way.
# What was measured:
# [1] = Quantitative High-Throughput drug screen in 47 multiple myeloma cell lines against the NCATS MIPE library collection: MM1R_ATCC cell viability assay (AID 1918981); further: nearly all actives have a fitted effect of over 35% in size; further: potency means the concentration at half of the fitted maximal effect
# In short: (§1)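 qHTS format: cells plated (500/well), pin-dosed with MIPE 4.0 compounds, kept 48 h at 37 °C. Readout was CellTiter-Glo luminescence, median RLU.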
# [2] = Quantitative High-Throughput drug screen in 47 multiple myeloma cell lines against the NCATS MIPE library collection: LP1_DSMZ cell viability assay (AID 1918982); further: nearly all actives have a fitted effect of over 35% in size; further: potency means the concentration at half of the fitted maximal effect
# In short: as §1
# [3] = Quantitative High-Throughput drug screen in 47 multiple myeloma cell lines against the NCATS MIPE library collection: KMS28PE_JCRB cell viability assay (AID 1918983); further: nearly all actives have a fitted effect of over 35% in size; further: potency means the concentration at half of the fitted maximal effect
# In short: as §1
# [4] = Quantitative High-Throughput drug screen in 47 multiple myeloma cell lines against the NCATS MIPE library collection: KMS34_JCRB cell viability assay (AID 1918985); further: nearly all actives have a fitted effect of over 40% in size; further: potency means the concentration at half of the fitted maximal effect
# In short: as §1
# [5] = Quantitative High-Throughput drug screen in 47 multiple myeloma cell lines against the NCATS MIPE library collection: OCIMY7_PLB cell viability assay (AID 1918987); further: nearly all actives have a fitted effect of over 65% in size; further: potency means the concentration at half of the fitted maximal effect
# In short: as §1
# [6] = Quantitative High-Throughput drug screen in 47 multiple myeloma cell lines against the NCATS MIPE library collection: OCIMY5_PLB cell viability assay (AID 1918988); further: nearly all actives have a fitted effect of over 65% in size; further: potency means the concentration at half of the fitted maximal effect
# In short: as §1
# [7] = Quantitative High-Throughput drug screen in 47 multiple myeloma cell lines against the NCATS MIPE library collection: OPM1_PLB cell viability assay (AID 1918989); further: nearly all actives have a fitted effect of over 40% in size; further: potency means the concentration at half of the fitted maximal effect
# In short: as §1
# [8] = Quantitative High-Throughput drug screen in 47 multiple myeloma cell lines against the NCATS MIPE library collection: SKMM1_PLB cell viability assay (AID 1919863); settings: SKMM1 myeloma viability, CellTiter-Glo ATP, 48 h; viability: active compounds read low; further: series mostly up to about 46 µM; nearly all actives have a fitted effect of over 35% in size
# In short: as §1
# [9] = Quantitative High-Throughput drug screen in 47 multiple myeloma cell lines against the NCATS MIPE library collection: PE2_PLB cell viability assay (AID 1919869); further: nearly all actives have a fitted effect of over 35% in size; further: potency means the concentration at half of the fitted maximal effect
# In short: as §1
# [10] = Quantitative High-Throughput drug screen in 47 multiple myeloma cell lines against the NCATS MIPE library collection: RPMI8226_ATCC cell viability assay (AID 1919871); further: nearly all actives have a fitted effect of over 30% in size
# In short: as §1
# [11] = Quantitative High-Throughput drug screen in 47 multiple myeloma cell lines against the NCATS MIPE library collection: OPM2_DSMZ cell viability assay (AID 1919872); further: nearly all actives have a fitted effect of over 30% in size
# In short: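 Viability readout: CellTiter-Glo luminescence following 5 min room-temperature incubation with reagent. Prior exposure: 48 h, 37C, humidified 5% CO2, 500 cells per well.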
# [12] = Quantitative High-Throughput drug screen in 47 multiple myeloma cell lines against the NCATS MIPE library collection: KMS11_JCRBsus cell viability assay (AID 1919873); further: nearly all actives have a fitted effect of over 50% in size; further: potency means the concentration at half of the fitted maximal effect
# In short: as §1
# [13] = Quantitative High-Throughput drug screen in 47 multiple myeloma cell lines against the NCATS MIPE library collection: KMS28BM_JCRB cell viability assay (AID 1919874); further: nearly all actives have a fitted effect of over 35% in size; further: potency means the concentration at half of the fitted maximal effect
# In short: as §1
# [14] = Quantitative High-Throughput drug screen in 47 multiple myeloma cell lines against the NCATS MIPE library collection: XG1_PLB cell viability assay (AID 1919866); further: nearly all actives have a fitted effect of over 35% in size; further: potency means the concentration at half of the fitted maximal effect
# In short: as §1
# [15] = Quantitative High-Throughput drug screen in 47 multiple myeloma cell lines against the NCATS MIPE library collection: VP6_DJ cell viability assay (AID 1919867); further: nearly all actives have a fitted effect of over 40% in size; further: potency means the concentration at half of the fitted maximal effect
# In short: as §1
# [16] = Quantitative High-Throughput drug screen in 47 multiple myeloma cell lines against the NCATS MIPE library collection: UTMC2_PLB cell viability assay (AID 1919868); further: nearly all actives have a fitted effect of over 55% in size
# In short: as §1
# [17] = Quantitative High-Throughput drug screen in 47 multiple myeloma cell lines against the NCATS MIPE library collection: L363_DSMZ cell viability assay (AID 1918984); further: nearly all actives have a fitted effect of over 40% in size; further: potency means the concentration at half of the fitted maximal effect
# In short: as §1
# [18] = Quantitative High-Throughput drug screen in 47 multiple myeloma cell lines against the NCATS MIPE library collection: U266_ATCC cell viability assay (AID 1919864); further: nearly all actives have a fitted effect of over 35% in size; further: potency means the concentration at half of the fitted maximal effect
# In short: as §1
# [19] = Quantitative High-Throughput drug screen in 47 multiple myeloma cell lines against the NCATS MIPE library collection: XG6_PLB cell viability assay (AID 1919865); further: nearly all actives have a fitted effect of over 40% in size; further: potency means the concentration at half of the fitted maximal effect
# In short: as §1
# [20] = Quantitative High-Throughput drug screen in 47 multiple myeloma cell lines against the NCATS MIPE library collection: PCM6_Riken cell viability assay (AID 1919870); further: nearly all actives have a fitted effect of over 30% in size; further: potency means the concentration at half of the fitted maximal effect
# In short: as §1
SMILES,Potency [1],Potency [2],Potency [3],Potency [4],Potency [5],Potency [6],Potency [7],viability [8],Potency [9],Potency [10],Potency [11],Potency [12],Potency [13],Potency [14],Potency [15],Potency [16],Potency [17],Potency [18],Potency [19],Potency [20]
S=P(N1CC1)(N1CC1)N1CC1,18.7 µM (active),inactive,inactive,0.0012 µM (active),13.2 µM (active),inactive,inactive,142%,inactive,inactive,inactive,inactive,inactive,,,,,,,
CCCOc1ccc(C(=O)OCCN(CC)CC)cc1N,inactive,inactive,inactive,inactive,,inactive,inactive,118%,inactive,inactive,inactive,14.8 µM (active),,inactive,9.35 µM (active),inactive,,,,
O=C(O)c1cc(=O)[nH]c(=O)[nH]1,inactive,inactive,5.9 µM (active),,,,inactive,112%,inactive,inactive,inactive,,,inactive,inactive,,inactive,inactive,inactive,inactive
CO[C@@H]1[C@@H](OC(N)=O)[C@@H](O)[C@H](Oc2ccc3c(O)c(NC(=O)c4ccc(O)c(CC=C(C)C)c4)c(=O)oc3c2C)OC1(C)C,8.33 µM (active),inactive,4.69 µM (active),1.48 µM (active),5.9 µM (active),8.33 µM (active),5.26 µM (active),,6.62 µM (active),,,,9.35 µM (active),5.9 µM (active),,,,,6.62 µM (active),
CCCCCCNC(=O)n1cc(F)c(=O)[nH]c1=O,4.18 µM (active),11.8 µM (active),inactive,8.33 µM (active),,,inactive,,inactive,,inactive,,inactive,,5.26 µM (active),,,,,inactive
CC1=C(C(=O)O)N2C(=O)[C@@H](NC(=O)C(N)c3ccccc3)[C@H]2SC1 (stereo partly drawn),inactive,inactive,inactive,,,,inactive,130%,inactive,,inactive,inactive,inactive,,inactive,inactive,,,,inactive
Cc1nnc(NS(=O)(=O)c2ccc(N)cc2)s1,18.7 µM (active),inactive,23.5 µM (active),,,,14.8 µM (active),,inactive,,,,4.18 µM (active),1.32 µM (active),0.187 µM (active),,1.18 µM (active),14.8 µM (active),,
COc1cc2ncnc(Nc3cccc(Cl)c3)c2cc1OC,20.9 µM (active),inactive,26.4 µM (active),,,0.264 µM (active),20.9 µM (active),,,,inactive,18.7 µM (active),,,,inactive,,0.132 µM (active),,
O=C(N[C@H](CO)[C@H](O)c1ccc([N+](=O)[O-])cc1)C(Cl)Cl,inactive,inactive,inactive,,,,inactive,115%,,,inactive,inactive,inactive,inactive,,,,,inactive,
O=S(=O)(c1cccc2cnccc12)N1CCCNCC1,inactive,inactive,18.7 µM (active),,,,,125%,,inactive,inactive,,,,18.7 µM (active),,,inactive,,
NCCCC(O)(P(=O)(O)O)P(=O)(O)O,inactive,inactive,inactive,,,,inactive,137%,inactive,inactive,inactive,,14.8 µM (active),inactive,,,,,,9.35 µM (active)
CN(C)CCc1c[nH]c2ccc(C[C@H]3COC(=O)N3)cc12,inactive,inactive,,inactive,inactive,inactive,,104%,,inactive,inactive,inactive,inactive,inactive,inactive,,inactive,,3.32 µM (active),inactive
CCN1CCCC1CNC(=O)c1cc(S(N)(=O)=O)ccc1OC (stereo not drawn),inactive,inactive,inactive,,,,inactive,123%,,inactive,inactive,inactive,inactive,inactive,5.9 µM (active),,inactive,,,
O=S(=O)(O)CCS,inactive,inactive,inactive,inactive,inactive,,inactive,136%,,inactive,inactive,inactive,inactive,inactive,,inactive,,,,
COc1ncnc(NS(=O)(=O)c2ccc(N)cc2)c1OC,inactive,inactive,inactive,inactive,,,inactive,128%,inactive,inactive,,,inactive,inactive,inactive,inactive,,inactive,,inactive
NC(=O)c1cccnc1,inactive,inactive,inactive,,,inactive,inactive,105%,inactive,,,,inactive,inactive,inactive,inactive,,inactive,,
